Reference: PubChem BioAssay (NCATS)
Inconclusive results are not listed. Activity calls are given as the source filed them. Unless noted, calls follow the shape of the dose curve; as a rule, active = well fitted curve in the direction sought with a large enough effect; inconclusive = small, poorly fitted or top-dose-only effect, or another doubt; inactive = no such curve, though single readings can be large; an effect the other way counts as inactive or inconclusive.

Experiments:
[1] = molecular target: Cytochrome P450 1A2 (Homo sapiens) (UniProt P05177); assay: p450-cyp1a2 (AID 410; calls by dose curve;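 also: -100% = full effect of reference inhibitor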)
Sequence of Cytochrome P450 1A2 (Homo sapiens) (P05177 whole entry, looked up): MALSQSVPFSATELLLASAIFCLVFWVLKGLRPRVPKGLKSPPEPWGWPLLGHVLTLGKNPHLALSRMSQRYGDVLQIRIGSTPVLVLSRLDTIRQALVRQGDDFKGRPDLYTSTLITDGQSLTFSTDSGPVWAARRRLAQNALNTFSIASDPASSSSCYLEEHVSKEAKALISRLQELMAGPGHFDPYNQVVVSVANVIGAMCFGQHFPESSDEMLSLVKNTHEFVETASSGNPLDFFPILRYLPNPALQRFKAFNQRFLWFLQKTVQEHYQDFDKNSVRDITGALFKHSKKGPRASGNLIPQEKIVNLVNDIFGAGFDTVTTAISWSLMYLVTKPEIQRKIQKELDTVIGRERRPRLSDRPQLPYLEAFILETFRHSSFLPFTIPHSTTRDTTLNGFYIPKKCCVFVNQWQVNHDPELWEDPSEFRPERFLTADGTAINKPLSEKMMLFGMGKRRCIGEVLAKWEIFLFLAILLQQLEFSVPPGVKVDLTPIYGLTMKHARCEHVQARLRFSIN
Outline: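 Read-out is luminescence from luciferin produced by CYP1A2 demethylation of Luciferin-ME (100uM, at Km). Detection reagent stopped the 60 min NADPH-dependent reaction; signals were normalized to 57 uM furafylline.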

[2] = NFAT Signaling Pathway (AID 444; active = well fitted curve in either direction with a large enough effect, not every such curve was filed as active;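 also: carbachol stimulus at about its EC50 of 1 µM final; % is scaled to controls: 0 for no effect and ±100 for the full control effect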); conditions: Jurkat NFAT-bla M1, carbachol, beta-lactamase ratio, 5 h; at 17.2 µM (top of the series) unless noted
Outline: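 Read-out: CCF4 FRET ratio (460 nm/530 nm) after 1 h RT dye loading, used for %activity and AC50 from titration series. Cells: Jurkat NFAT-β-lactamase/M1 line, treated with compound plus 1 uM carbachol for 5 h, 37 °C.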

[3] = Stat Signaling Pathway (AID 446; active = well fitted curve in either direction with a large enough effect, not every such curve was filed as active;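 also: ME-180 cervical cancer cells given 40 pM IL-6 alongside compound; SIE-controlled beta-lactamase reporter measured as 460/530 nm FRET emission ratio; % is scaled to controls: 0 for no effect and ±100 for the full control effect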); conditions: ME-180 (cervical carcinoma) SIE beta-lactamase reporter, IL-6 stimulated, 5 h; at 17.2 µM (top of the series) unless noted
Outline: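 Overnight-plated ME-180 cells bearing a STAT Inducible Element beta-lactamase reporter; 5 h co-exposure to compound and 40 pM IL-6; values normalized to 300 pM IL-6 and 125 nM JAK inhibitor controls.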

[4] = molecular target: Glucocorticoid receptor (Homo sapiens) (UniProt P04150); assay: GR-GFP Redistribution (AID 450;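 active = compounds whose dose series gives a full or clear partial fitted curve of increased nuclear translocation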; also: potency is read from the fitted curve at half-maximal effect)
Sequence of Glucocorticoid receptor (Homo sapiens) (P04150 whole entry, looked up, the tested form may be a part): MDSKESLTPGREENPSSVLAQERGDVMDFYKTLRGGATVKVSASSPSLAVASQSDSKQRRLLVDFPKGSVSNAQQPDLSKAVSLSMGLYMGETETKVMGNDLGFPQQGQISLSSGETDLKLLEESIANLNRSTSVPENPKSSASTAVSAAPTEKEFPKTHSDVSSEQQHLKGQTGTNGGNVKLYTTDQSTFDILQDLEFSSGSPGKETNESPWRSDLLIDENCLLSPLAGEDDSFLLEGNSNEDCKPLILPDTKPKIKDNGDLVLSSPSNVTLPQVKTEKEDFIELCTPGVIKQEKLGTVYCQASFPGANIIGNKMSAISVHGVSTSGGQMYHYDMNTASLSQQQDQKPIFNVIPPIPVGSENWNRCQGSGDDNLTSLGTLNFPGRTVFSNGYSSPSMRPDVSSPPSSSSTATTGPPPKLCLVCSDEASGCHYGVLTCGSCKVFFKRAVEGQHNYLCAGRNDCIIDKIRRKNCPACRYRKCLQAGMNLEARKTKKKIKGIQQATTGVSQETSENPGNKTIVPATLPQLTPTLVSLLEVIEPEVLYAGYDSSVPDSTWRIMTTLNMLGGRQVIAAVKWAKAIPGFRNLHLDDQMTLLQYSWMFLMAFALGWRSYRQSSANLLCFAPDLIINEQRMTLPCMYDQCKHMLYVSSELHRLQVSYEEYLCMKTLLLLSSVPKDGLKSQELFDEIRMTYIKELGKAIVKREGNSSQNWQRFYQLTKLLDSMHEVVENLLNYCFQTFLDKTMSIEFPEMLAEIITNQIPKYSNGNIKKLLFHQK

[5] = molecular target: Glucocorticoid receptor (Homo sapiens) (UniProt P04150); assay: GR-EFC Redistribution (AID 451; calls by dose curve; also: potency is read from the fitted curve at half-maximal effect); conditions: CHO-K1 GR-EFC translocation, beta-gal luminescence, 2 h
Outline: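 Translocation of GR-ED fusion to nuclear EA restores b-gal, read by luminescence after 1 h room-temperature detection. Engineered CHO-K1 biosensor cells, 1,000/well, exposed 2 h at 37 C to titrations up to 46 uM final.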

[6] = molecular target: Mitogen-activated protein kinase 10 (Mus musculus) (UniProt Q61831); assay: JNK3 AlphaScreen Assay (AID 530; active = well fitted curve in either direction with a large enough effect, not every such curve was filed as active;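 also: kinase came from lysate of stimulated human HepG2 cells; signal reports phosphorylation of biotinylated GST-cJun 1-79 at Ser73 with 10 µM ATP; % is scaled to controls: 0 for no effect and ±100 for the full control effect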)
Outline: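 Kinase buffer: 20 mM Tris-HCl pH 7.6, 10 mM MgCl2, 1 mM DTT, 0.1 mM Na3VO4, 0.01% Tween-20; ATP 10 uM. Substrate biotin-GST-cJun(1-79), enzyme from activated HepG2 lysates. Detection by Ser73 phospho-antibody AlphaScreen.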

[7] = molecular target: 3',5'-cyclic-AMP phosphodiesterase 4B (Homo sapiens) (UniProt Q07343); assay: qHTS Assay for Inhibitors of PDE-IV (AID 607; active = well fitted activation curve with a large enough effect in the main read-out, with a control signal flat, not every such curve was filed as active; also: % of control where 0% means no effect)
Sequence of 3',5'-cyclic-AMP phosphodiesterase 4B (Homo sapiens) (Q07343 whole entry, looked up): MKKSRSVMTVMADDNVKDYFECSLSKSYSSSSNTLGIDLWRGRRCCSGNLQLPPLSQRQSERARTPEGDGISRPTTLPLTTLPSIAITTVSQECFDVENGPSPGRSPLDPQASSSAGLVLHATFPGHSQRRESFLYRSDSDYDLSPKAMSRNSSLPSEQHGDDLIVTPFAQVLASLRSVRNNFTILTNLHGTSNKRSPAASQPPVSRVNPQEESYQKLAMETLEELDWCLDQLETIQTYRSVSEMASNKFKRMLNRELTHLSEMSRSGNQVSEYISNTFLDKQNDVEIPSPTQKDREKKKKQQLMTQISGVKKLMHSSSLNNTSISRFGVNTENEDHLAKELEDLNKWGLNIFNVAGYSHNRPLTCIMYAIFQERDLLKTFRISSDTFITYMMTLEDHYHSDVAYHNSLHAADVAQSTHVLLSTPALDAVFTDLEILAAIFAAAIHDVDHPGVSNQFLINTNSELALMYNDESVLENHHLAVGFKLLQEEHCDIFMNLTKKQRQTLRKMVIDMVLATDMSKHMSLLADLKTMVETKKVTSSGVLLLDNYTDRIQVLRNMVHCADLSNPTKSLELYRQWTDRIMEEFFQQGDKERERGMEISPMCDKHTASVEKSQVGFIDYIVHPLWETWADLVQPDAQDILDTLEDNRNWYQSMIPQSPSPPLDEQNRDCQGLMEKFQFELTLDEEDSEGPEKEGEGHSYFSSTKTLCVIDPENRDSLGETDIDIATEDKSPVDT
Outline: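 Live HEK293 cells with a modified cyclic nucleotide-gated (CNG) channel report intracellular cAMP via membrane-potential dye fluorescence (ex 535/em 590 nm). Endogenous PDE-IV was targeted. Compounds were tested at up to 22.9 uM final; RO 20-1724 100 uM served as control.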

[8] = molecular target: ATP-dependent 6-phosphofructokinase (Trypanosoma brucei brucei) (UniProt O15648); assay: qHTS Assay to Find Inhibitors of T. brucei phosphofructokinase: hit validation (AID 492961);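 also: luminescence reports ADP formed as PFK phosphorylates fructose-6-phosphate with ATP; % is scaled to controls: 0 for no effect and ±100 for the full control effect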
Sequence of ATP-dependent 6-phosphofructokinase (Trypanosoma brucei brucei) (O15648 whole entry, looked up): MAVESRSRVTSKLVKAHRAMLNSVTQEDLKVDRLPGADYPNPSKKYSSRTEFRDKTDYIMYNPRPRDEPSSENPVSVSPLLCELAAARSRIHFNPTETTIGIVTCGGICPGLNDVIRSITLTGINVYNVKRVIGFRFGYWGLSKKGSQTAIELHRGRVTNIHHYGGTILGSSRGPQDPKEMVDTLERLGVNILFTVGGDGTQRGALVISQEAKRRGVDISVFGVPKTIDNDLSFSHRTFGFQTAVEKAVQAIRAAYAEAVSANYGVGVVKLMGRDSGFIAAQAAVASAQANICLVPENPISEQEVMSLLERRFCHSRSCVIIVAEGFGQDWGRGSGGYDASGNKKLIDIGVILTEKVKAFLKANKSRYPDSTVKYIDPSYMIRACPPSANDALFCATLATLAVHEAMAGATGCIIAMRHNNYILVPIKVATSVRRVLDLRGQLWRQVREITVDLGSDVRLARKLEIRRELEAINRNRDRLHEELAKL
Outline: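 In this biochemical qHTS validation, titrated compounds were tested against 1.25 nM PFK with 0.1 mM ATP and 0.5 mM F6P. Percent activity came from controls lacking or containing enzyme.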

[9] = S16 Schwann cell PMP22 intronic element firefly luciferase assay (AID 624032); also: potency is read from the fitted curve at half-maximal effect; nearly all actives have a fitted effect of over 30% in size
Outline: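 Luciferase reporter of PMP22 intronic-element expression in stably transfected S16 rat Schwann cells, read by ONE-Glo luminescence after 24 h compound exposure at 37 C. Activity scaled between DMSO (0%) and positive-control PTC124; concentration-effect curves quality-classified.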

[10] = qHTS profiling for inhibitors of Plasmodium falciparum proliferation (AID 504749); also: potency is read from the fitted curve at half-maximal effect; nearly all actives have a fitted effect of over 60% in size; conditions: P. falciparum in erythrocytes, SYBR Green DNA, 72 h
Outline: (§1)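 In a 72 h erythrocytic culture (37 C, humidified, 5% CO2) at 2.5% hematocrit and 0.3% starting parasitemia, compounds were tested; SYBR Green I in detergent lysis buffer stained parasite DNA overnight.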

3D7 = assay: as above; conditions: P. falciparum in erythrocytes, SYBR Green DNA, 72 h; series mostly up to 28.7 µM
Outline: as §1

7G8 = assay: as above; conditions: P. falciparum in erythrocytes, SYBR Green DNA, 72 h; series mostly up to 28.7 µM
Outline: as §1

AA1029 = assay: as above; conditions: P. falciparum in erythrocytes, SYBR Green DNA, 72 h; series mostly up to 28.7 µM
Outline: as §1

AS120 = assay: as above; conditions: P. falciparum in erythrocytes, SYBR Green DNA, 72 h; series mostly up to 28.7 µM
Outline: as §1

ATS189 = assay: as above; conditions: P. falciparum in erythrocytes, SYBR Green DNA, 72 h; series mostly up to 28.7 µM
Outline: as §1

ATS95 = assay: as above; conditions: P. falciparum in erythrocytes, SYBR Green DNA, 72 h; series mostly up to 28.7 µM
Outline: as §1

C2A = assay: as above; conditions: P. falciparum in erythrocytes, SYBR Green DNA, 72 h; series mostly up to 28.7 µM
Outline: as §1

CP185 = assay: as above; conditions: P. falciparum in erythrocytes, SYBR Green DNA, 72 h; series mostly up to 28.7 µM
Outline: as §1

CP191 = assay: as above; conditions: P. falciparum in erythrocytes, SYBR Green DNA, 72 h; series mostly up to 28.7 µM
Outline: as §1

CP192 = assay: as above; conditions: P. falciparum in erythrocytes, SYBR Green DNA, 72 h; series mostly up to 28.7 µM
Outline: as §1

CP194 = assay: as above; conditions: P. falciparum in erythrocytes, SYBR Green DNA, 72 h; series mostly up to 28.7 µM
Outline: as §1

CP201 = assay: as above; conditions: P. falciparum in erythrocytes, SYBR Green DNA, 72 h; series mostly up to 28.7 µM
Outline: as §1

CP203 = assay: as above; conditions: P. falciparum in erythrocytes, SYBR Green DNA, 72 h; series mostly up to 28.7 µM
Outline: as §1

CP211 = assay: as above; conditions: P. falciparum in erythrocytes, SYBR Green DNA, 72 h; series mostly up to 28.7 µM
Outline: as §1

CP215 = assay: as above; conditions: P. falciparum in erythrocytes, SYBR Green DNA, 72 h; series mostly up to 28.7 µM
Outline: as §1

CP217 = assay: as above; conditions: P. falciparum in erythrocytes, SYBR Green DNA, 72 h; series mostly up to 28.7 µM
Outline: as §1

CP237 = assay: as above; conditions: P. falciparum in erythrocytes, SYBR Green DNA, 72 h; series mostly up to 28.7 µM
Outline: as §1

CP238 = assay: as above; conditions: P. falciparum in erythrocytes, SYBR Green DNA, 72 h; series mostly up to 28.7 µM
Outline: as §1

CP247 = assay: as above; conditions: P. falciparum in erythrocytes, SYBR Green DNA, 72 h; series mostly up to 28.7 µM
Outline: as §1

CP250 = assay: as above; conditions: P. falciparum in erythrocytes, SYBR Green DNA, 72 h; series mostly up to 28.7 µM
Outline: as §1

CP252 = assay: as above; conditions: P. falciparum in erythrocytes, SYBR Green DNA, 72 h; series mostly up to 28.7 µM
Outline: as §1

CP256 = assay: as above; conditions: P. falciparum in erythrocytes, SYBR Green DNA, 72 h; series mostly up to 28.7 µM
Outline: as §1

CP260 = assay: as above; conditions: P. falciparum in erythrocytes, SYBR Green DNA, 72 h; series mostly up to 28.7 µM
Outline: as §1

CC[C@]1([C@H]2O[C@@H]([C@@H]3O[C@](O)(CO)[C@@H](C)C[C@H]3C)C[C@H]2C)CC[C@@H]([C@]2(C)CC[C@@]3(C[C@@H](O)[C@@H](C)[C@@H]([C@H](C)[C@H](OC)[C@H](C)C(=O)O)O3)O2)O1
inactive: Potency [1] | activity change, negative = inhibition [2] 20.4% | activity, negative = inhibition [3] -3.04% | Potency [4] > 20.6 µM | Potency [5] > 20.6 µM | Potency [6] | Potency [7] | Potency [8]
active: Potency [9] 0.51 µM | Potency ([10]; parasite line A) 0.0251 µM | Potency ([10]; parasite line B) 0.0251 µM | Potency (3D7) 0.0251 µM | Potency (7G8) 0.0158 µM | Potency (AA1029) 0.0398 µM | Potency (AS120) 0.0224 µM | Potency (ATS189) 0.0501 µM | Potency (ATS95) 0.0501 µM | Potency (C2A) 0.0282 µM | Potency (CP185) 0.0501 µM | Potency (CP191) 0.0316 µM | Potency (CP192) 0.0338 µM | Potency (CP194) 0.0338 µM | Potency (CP201) 0.0426 µM | Potency (CP203) 0.0239 µM | Potency (CP211) 0.0338 µM | Potency (CP215) 0.0338 µM | Potency (CP217) 0.0398 µM | Potency (CP237) 0.0178 µM | Potency (CP238) 0.0355 µM | Potency (CP247) 0.0316 µM | Potency (CP250) 0.0398 µM | Potency (CP252) 0.0355 µM | Potency (CP256) 0.0501 µM | Potency (CP260) 0.02 µM
